Results published in the supplement of paper PMC4894684.
Where a name gives a salt, the structure may show the parent alone. ± gives the standard deviation of the averaged measurements.

system: Toxoplasma gondii RH (in HFF); experiment: parasite growth relative to the screen mean (all compounds = 100%); higher = less inhibition of parasite growth; settings: 5 µM; 72 h; oxygen 21 %
Procedure, shortened: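 Confluent human foreskin fibroblasts in 96-well plates received library compounds by pin transfer at 5 µM final, taken from 10 mM DMSO stocks. Within 2 h the cells were infected with RH β-Gal–GFP Toxoplasma at MOI 1:5 and cultured 72 h at 21% O2. A CPRG β-Gal assay read against in-plate standard curves gave parasite number, and growth is stated relative to the screen mean, where all compounds = 100%, averaged across two screens.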

Row | SMILES | parasite growth
1 | C=C(C)[C@H]1CN[C@H](C(=O)O)[C@H]1CC(=O)O [Kainic acid] | 58.7 ± 12%
2 | CC[C@@H](CO)NC(=O)[C@@H]1C=C2c3cccc4c3c(cn4C)C[C@H]2N(C)C1 [Methysergide maleate] | 189 ± 24%
3 | C=CCN1C[C@H](C)N([C@H](c2ccc(C(=O)N(CC)CC)cc2)c2cccc(OC)c2)C[C@H]1C | 42.5 ± 3.7%
4 | C=CCN1CC[C@]2(C)c3cc(O)ccc3C[C@H]1C2C (single isomer, unassigned; (+)) | 97.7 ± 5.9%
5 | COc1cc2c(cc1O)C(CCc1ccc(Cl)cc1)N(C)CC2 (centres undefined) | 58.7 ± 22%
6 | COc1ccc(CNC(=O)/C=C/c2ccc3[nH]cc(CCN(C)C)c3c2)cc1 | 98.3 ± 31%
7 | NC1(c2ccccc2Cl)CCCCC1=O (centres undefined) [Norketamine hydrochloride] | 86.9 ± 27%
8 | COc1ccc(CCN2CCC(Nc3nc4ccccc4n3Cc3ccc(F)cc3)CC2)cc1 [Astemizole] | < 0%
9 | N[C@@H](Cn1oc(=O)[nH]c1=O)C(=O)O [L-Quisqualic acid] | 99 ± 20%
10 | Oc1ccc2c3c1O[C@H]1c4[nH]c5c(c4C[C@@]4(O)[C@@H](C2)N(CC2CC2)CC[C@]314)C[C@@]1(O)[C@H]2Cc3ccc(O)c4c3[C@@]1(CCN2CC1CC1)[C@H]5O4 [nor-Binaltorphimine dihydrochloride] | 123 ± 3.2%
11 | COc1ccc2[nH]cc(C3=CCNCC3)c2c1 | 105 ± 28%
12 | C(=C\c1ccccc1)/CN1CCN(CCOC(c2ccccc2)c2ccccc2)CC1 | 16.2 ± 8.1%
13 | CC(=O)[C@H]1CC[C@H]2[C@@H]3CC[C@H]4C[C@](C)(O)CC[C@]4(C)[C@H]3CC[C@]12C [Ganaxolone] | 147 ± 17%
14 | COc1ccc(C(=O)N2CCCC2=O)cc1 [Aniracetam] | 97.2 ± 53%
15 | CN(C)CCN(C)CCc1ccc(Cl)c(Cl)c1 [BD 1047 dihydrobromide] | 89.4 ± 30%
16 | CC(C)(C)OC(=O)c1ncn2c1[C@@H]1CCCN1C(=O)c1c(Br)cccc1-2 [Bretazenil] | 87.1 ± 5.4%
17 | CN1CCc2cc3c(cc2C1C1OC(=O)c2c1ccc1c2OCO1)OCO3 (single isomer, unassigned; (+)) [(+)-Bicuculline] | 141 ± 54%
18 | Oc1ccc2c3c1O[C@H]1c4oc5ccccc5c4C[C@@]4(O)[C@@H](C2)N(CC2CC2)CC[C@]314 [Naltriben mesylate] | 127 ± 55%
19 | CCCN(C/C=C/I)C1CCc2ccc(O)cc2C1 (centres undefined) [7-Hydroxy-PIPAT maleate] | 181 ± 37%
20 | O=c1[nH]c2ccccc2n1CCCN1CCC(n2c(=O)[nH]c3cc(Cl)ccc32)CC1 [Domperidone] | 129 ± 11%

Row | SMILES | parasite growth
21 | C/C(O)=C(\C#N)C(=O)Nc1cc(Br)ccc1Br | 130 ± 7.2%
22 | O=C1CCCN1CC#CCN1CCCC1 [Oxotremorine sesquifumarate] | 92 ± 32%
23 | CCOC(=O)c1cncn1[C@H](C)c1ccccc1 [Etomidate] | 114 ± 17%
24 | CC(N)Cc1c[nH]c2ccc(OCc3cccs3)cc12 (centres undefined) [BW 723C86 hydrochloride] | 133 ± 3.8%
25 | CCOC(=O)c1ncn2c1CN(C)C(=O)c1cc(N=[N+]=[N-])ccc1-2 | 60 ± 14%
26 | Cc1onc(O)c1CC(N)C(=O)O (racemic) | 107 ± 41%
27 | CC(C)NCC(O)c1ccc(N)c(C#N)c1 (centres undefined) [Cimaterol] | 130 ± 2.8%
28 | NP(N)(=O)NC(=O)c1ccc(F)cc1 [Flurofamide] | 90 ± 34%
29 | CCCOc1ccc2[nH]cc(C3=CCNCC3)c2n1 | 140 ± 5.8%
30 | CCCN(CCC)C1Cc2cc(OC)c(OC)cc2C1 | 123 ± 7.5%
31 | CN1CC[C@@H]2CN3CCc4cccc(c43)[C@@H]2C1 [SDZ SER 082 fumarate] | 165 ± 19%
32 | Cc1cc(SCc2sc(-c3ccc(C(F)(F)F)c(F)c3)nc2C)ccc1OCC(=O)O | 79.2 ± 4.8%
33 | O=C(O)/C=C/CO [trans-4-Hydroxycrotonic acid] | 108 ± 8.3%
34 | Cc1nc(N)sc1CCN [Amthamine dihydrobromide] | 94 ± 4.8%
35 | CC(C)C[C@@H](N)C1(c2ccc(Cl)cc2)CCC1 | 111.4 ± 0.42%
36 | O=C(Cc1ccc(Cl)c(Cl)c1)N1CCCCC1CN1CCCC1 (centres undefined) | 82.1 ± 15%
37 | CN1CCN(c2ccc3ccccc3n2)CC1 [N-Methylquipazine dimaleate] | 111 ± 14%
38 | O=c1[nH]oc2c1CCNC2 [THIP hydrochloride] | 119 ± 21%
39 | C[N+]1(C)CCc2cc3c(cc2[C@H]1[C@@H]1OC(=O)c2c1ccc1c2OCO1)OCO3 [(-)-Bicuculline methochloride] | 120 ± 37%
